Measured values as given in PubChem BioAssay AID623959 (National Center for Advancing Translational Sciences (NCATS), 2012).
Hit rate of the full screen: of about 1,400 compounds, fewer than 10 were called active. About 8% were inconclusive and are not listed. Calls follow the shape of the dose curve; as a rule, active = well fitted curve in the direction sought with a large enough effect; inconclusive = small, poorly fitted or top-dose-only effect, or another doubt; inactive = no such curve, though single readings can be large or run the other way. A selection follows.

target: Transient receptor potential cation channel subfamily V member 1 (Homo sapiens) (UniProt Q8NER1); assay: qHTS Assay for Compounds that Act as Potentiators of the Vanilloid Receptor 1: Hit Validation; details: TRPV1-expressing cells, Fluo-8 calcium influx, capsaicin EC20; series mostly up to 42.1 µM; activity change, positive = potentiation: at the top concentration; also: % of control where 0% means no effect
Sequence (Q8NER1 whole entry, looked up): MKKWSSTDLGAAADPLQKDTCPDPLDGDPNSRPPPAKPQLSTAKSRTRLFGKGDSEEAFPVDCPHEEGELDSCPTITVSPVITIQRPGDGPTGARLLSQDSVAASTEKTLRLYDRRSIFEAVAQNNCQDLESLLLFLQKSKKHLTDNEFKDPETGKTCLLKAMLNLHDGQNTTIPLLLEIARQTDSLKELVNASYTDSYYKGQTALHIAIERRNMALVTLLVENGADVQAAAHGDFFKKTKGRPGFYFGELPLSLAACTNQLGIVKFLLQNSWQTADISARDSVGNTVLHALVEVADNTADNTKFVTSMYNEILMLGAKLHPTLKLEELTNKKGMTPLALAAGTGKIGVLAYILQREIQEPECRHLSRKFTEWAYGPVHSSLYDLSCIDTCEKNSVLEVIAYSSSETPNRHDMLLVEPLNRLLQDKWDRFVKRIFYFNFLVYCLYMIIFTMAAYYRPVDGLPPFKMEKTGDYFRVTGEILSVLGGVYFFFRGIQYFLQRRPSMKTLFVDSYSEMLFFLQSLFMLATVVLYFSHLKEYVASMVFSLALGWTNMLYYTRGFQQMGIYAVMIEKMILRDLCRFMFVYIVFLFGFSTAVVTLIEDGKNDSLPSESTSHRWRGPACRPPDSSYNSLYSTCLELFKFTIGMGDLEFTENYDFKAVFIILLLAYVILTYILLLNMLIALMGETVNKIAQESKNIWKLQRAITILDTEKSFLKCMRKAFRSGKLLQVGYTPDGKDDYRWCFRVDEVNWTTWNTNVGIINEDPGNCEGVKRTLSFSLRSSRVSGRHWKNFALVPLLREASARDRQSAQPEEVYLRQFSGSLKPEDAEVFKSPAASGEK
Source text: The transient receptor potential ion channel, family V, number 1, (TRPV1) is one of the most important molecular transducers of painful stimuli and a potential target for analgesic drug development. Although recent clinical trials with orthosteric antagonists have not produced a successful drug because of a hyperthermia side effect and their tendency to block thermal noxious pain, this ion channel is undeniably well placed in the pain pathway, and the idea of blocking pain signals before they enter the CNS is an excellent concept and of proven efficacy when TRPV1 agonists are used. We propose a new approach involving allosteric modulation to impose an activity-dependent constraint within the context of inflammation and tissue damage that would alter the responsiveness of the channel in a way that an orthosteric vanilloid antagonist cannot achieve. We believe that the allosteric modulator approach has not been explored for this target. The main goal of this proposal is to identify additional, new, potent allosteric modulators of TRPV1 that can be used to investigate TRPV1 function. Our recent report provides evidence of proof of concept, but the compounds are just at the edge of utility in terms of potency. […] The question of whether they can be used as analgesic agents is complex, but if suitable compounds are identified then testing for analgesic properties will be conducted. Compounds identified as agonists were re-tested in the primary screen for hit validation. NIH Chemical Genomics Center [NCGC] NIH Molecular Libraries Probe Centers Network [MLPCN] MLPCN Grant: MH089480 Assay Submitter (PI): Michael Iadarola, National Institute of Dental and Cranofacial Research
Upon TRPV1 activation in TRPV1 cells, the channel opens and extracellular cations flow through the channel into the cytosol. A calcium binding dye (Fluo-8) becomes fluorescent when bound to calcium. This dye is pre-loaded into cells and is used as a marker for calcium influx. The amount of accumulated calcium is precisely quantified using the FDSS kinetic reader and the calcium dye. For the HTS assay, freshly prepared cells are plated at a density of 2000/well in 3 ul medium in 1536-well plates and cultured overnight at 35.5C. Cells will be loaded with 1 ul of the homogeneous calcium dye (ABD Bioquest) at room temperature for 40 to 90 minutes. Plates will be loaded into the FDSS kinetic reader and a 1 sec / cycle for 10 second baseline signal will be measured. Compound library will then be added with a pintool at 23 nl and measured kinetically for 3 minutes. This portion of the read is considered the agonist portion of the screen. Following the 3 minutes of incubation, an on board pipettor will deliver 1 ul of capsaicin for a final concentration equal to the EC20. Signal will be measured kinetically for an additional 2 minutes. This portion of the read is considered the allosteric enhancer portion of the screen. The FDSS reader has a standard filter set capable of measuring calcium bound Fluo-8 (ex=480 and em=520 nm).

Activity change, positive = potentiation, inactive:
CC(Oc1cccc(Cl)c1)C(=O)Nc1nc(-c2ccccn2)cs1 (centres undefined) -5.61%
Cc1cc(C)c(C(=O)N2CCCC(Nc3ccc(C)c(C)c3)C2)o1 (centres undefined) -38.2%
Cc1[nH]c2ccccc2c1-c1nc2ccccc2[nH]1 -11.8%
CSc1ncccc1C(=O)OCc1ccc(Br)cc1 -6.08%
COc1ccc(-c2nn(-c3ccccc3)cc2C(=O)NC(=S)Nc2cc(Cl)ccc2Cl)cc1 -10.8%
CCOCCCn1c(=S)[nH]c2cc(C(=O)N3CCC(C(N)=O)(N4CCCCC4)CC3)ccc2c1=O -7.29%
CCOc1c(Nc2ccc(C(C)C)cc2)c(=O)c1=O -36.4%
O=C(Cc1cccs1)Nc1cccc(-c2nnc(-c3ccco3)o2)c1 -4.78%
O=C(NCc1ccncc1)c1ccc(Oc2ccccc2)cc1 -35.7%
CC(C)C[C@H](NC(=O)c1[nH]cnc1C(=O)N[C@@H](Cc1ccccc1)C(=O)OC(C)(C)C)C(=O)OC(C)(C)C -33.7%
CC(C)(C)C(=O)CSc1ncnc2c1cnn2Cc1ccccc1 -37.9%
CCC(CO)NCc1ccc(OCC(O)c2ccccc2)c(OC)c1 (centres undefined) -0.957%
COc1c(O)ccc(/C=N\NC(=O)c2ccc3c(c2)OCO3)c1[N+](=O)[O-] -5.8%
O=C(CCCCn1c(=O)c2ccccc2n(CC(=O)NC2CCCC2)c1=O)NCc1ccco1 -5.96%
CC(=O)c1cccc(NC(=O)/C(=C\c2cccnc2)NC(=O)c2ccc(C)cc2)c1 3.38%
C=C(C)c1cccc(C(C)(C)NC(=O)Nc2cccnc2)c1 -37.9%
COCCn1cnnc1SCC(=O)Nc1cc(OC)c([N+](=O)[O-])cc1C -6.14%
Cc1ccc(NC(=O)CN(C)C(C)C(=O)Nc2ccc(S(=O)(=O)N3CCCC3)cc2)cc1 (centres undefined) -4.26%
O=C(NCc1cccnc1)c1ccc(-c2ccc(Cl)cc2)o1 -37.5%
CC(C)=NOCC(=O)Nn1c(COc2ccccc2)nc2ccccc2c1=O 4.02%
O=C(Nc1ccc(F)cc1)c1ccc2ncsc2c1 -36.9%
CC(=O)Oc1ccc(/C=C/c2nc3ccccc3c(=O)o2)cc1 -8.54%
CCOc1ccc(OCCC(=O)N(CC(=O)Nc2ccccc2C(F)(F)F)Cc2ccco2)cc1 -7.83%
CN(C)/C=C/C(=O)c1nnn(C2CCCCC2)c1NC1CCCCC1 -35.6%
